Data published in PubChem BioAssay AID1066 (SRMLSC, 2008).
Among all 190,000 compounds or so, about 790 (0.42%) were called active. The entries come from a sample that favours actives as a whole. Unmarked numbers belong to inactive results.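 Rule for the calls: active = inhibition above a set limit, the median over all tested compounds plus 3 SD (cut at about 9.5% in these data); inconclusive = no clear call, values can overlap the other calls; inactive = the rest.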

These compounds were tested on HMG-CoA reductase (Enterococcus faecalis, mvaE) (assay: inhibitors of E. faecalis class II HMGR, primary screen, biochemical, Enterococcus faecalis (AID 1066;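 note: enzyme runs in reverse so mevalonate oxidation gives rising NADPH absorbance; 0% = complete reaction with DMSO and 100% = background rate lacking mevalonate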)). Details: purified E. faecalis HMGR, NADPH absorbance 340 nm kinetic; at 10 µM; stronger effect = higher value.

In order of rising inhibition:
1. Cc1ccc(S(=O)(=O)N2CCOCC2)cc1C(=O)NCc1ccc(F)cc1  -7.95%
2. O=C1Nc2ccc([N+](=O)[O-])cc2C1=Nc1cccc(CO)c1  -7.75%
3. COc1cc(Cl)c(C)cc1NC(=O)[C@@H]1CCCN1C(=O)c1cccs1  -6.68%
4. C/C=C/C=C/C(=O)OCC(=O)Nc1ccc(Cl)cc1  -6.31%
5. CN(Cc1ccccn1)Cc1nc(-c2ccc(Cl)cc2)no1  -4.55%
6. O=C1Oc2ccccc2C(=O)/C1=C/c1ccccc1O  -4.42%
7. CC(C)(C)c1csc(NC2=NS(=O)(=O)c3ccccc32)n1  -4.26%
8. COc1cc(/C=C2/C(=O)ON=C2C)ccc1OCc1ccccc1F  -4.22%
9. C/C(=N\OCC(=O)Nc1ccc(Br)cc1)c1cccs1  -3.94%
10. O=C1c2ccccc2C(=O)N1CCC(c1ccccc1)c1ccco1 (stereo unspecified)  -3.81%
11. Cc1ccc(S(=O)(=O)N2CCOCC2)cc1NC(=O)CSc1nnc(N)s1  -3.38%
12. Cc1ccc(CN2CCN(Cc3cccc(C)n3)CC2CCO)cc1 (stereo unspecified)  -2.73%
13. O=C(Oc1ccccc1)c1ccc2nccnc2c1  -2.55%
14. CCOC(=O)C1CCN(S(=O)(=O)c2cc(F)ccc2OC)CC1  -2.34%
15. Cc1cc(C)cc(NC(=S)NCCCN2CCOCC2)c1  -2.33%
16. O=C(COC(=O)c1ccc(Cl)nc1)NCc1cccs1  -2.01%
17. Cc1ccc(NC(=S)NCCN2CCOCC2)cc1  -1.8%
18. O=C(CCc1[nH]c2ccccc2c1Sc1ccccc1)N(CCO)CCO  -1.48%
19. COC(=O)c1ccc(/C=N/N2C(C)CCCC2C)cc1 (stereo unspecified)  -1.41%
20. Cc1ccc2c(c1)C1CN(C)CCC1N2S(=O)(=O)c1ccc(Oc2ccc([N+](=O)[O-])cc2)cc1 (stereo unspecified)  -1.37%
21. COCc1c(N)c(C)nc(Cl)c1C#N  -1.22%
22. COc1ccc(C(=O)NC2CCN(C(=S)Nc3ccccc3)CC2)cc1  -0.68%
23. CCOC(=O)C1(Cc2cccc(OC)c2)CCN(C(C)CC(C)(C)O)CC1 (stereo unspecified)  -0.39%
24. CCc1ccc(NC(=O)Nc2ccncc2)cc1  -0.38%
25. CCOC(=O)c1sc(NC(=O)c2cc(S(=O)(=O)N3CCOCC3)ccc2C)nc1C  -0.38%
26. CCNC(=O)N1c2ccccc2Sc2ccccc21  -0.32%
27. CCOC(=O)CC(NC(=O)C1c2ccccc2Oc2ccccc21)c1ccc(C)cc1 (stereo unspecified)  -0.18%
28. CC1(C)OC(=O)C(=CNC(CO)C(=O)O)C(=O)O1 (stereo unspecified)  -0.06%
29. CCOC(=O)CNC(=O)CN1C(=O)CCSc2ccccc21  0.21%
30. CC(C)OC(=O)CN1C(=O)c2ccccc2C1=O  0.65%
31. Cc1cc(C(=O)N/N=C/c2cc([N+](=O)[O-])cc(C)c2O)n[nH]1  1.28%
32. CCN(C(=O)COc1cccnc1[N+](=O)[O-])C1CCS(=O)(=O)C1 (stereo unspecified)  1.64%
33. COc1ccc(CC2(CO)CCN(Cc3cnn(C)c3)CC2)cc1  1.94%
34. O=C(/C=C/c1ccc(Cl)cc1)Nc1ccc(S(=O)(=O)Nc2ncccn2)cc1  1.98%
35. CCOC(=O)C1CCCN(C(=O)c2cccc(S(=O)(=O)N3CCOCC3)c2)C1 (stereo unspecified)  2.45%
36. Cc1cccc(-c2ncc(CN3CCC(CO)(CCCc4ccccc4)CC3)cn2)c1  3.07%
37. CC(C)(C)NC(=O)CN(C(=O)c1csnn1)c1ccccc1-c1ccccc1  3.37%
38. CC(=O)NS(=O)(=O)c1ccc(NC(=O)/C=C/c2ccccc2Cl)cc1  4.83%
39. O=C1CCN(C(=S)NCCc2ccccc2)CC1  4.83%
40. COc1cc(/C=N/n2c(C)n[nH]c2=S)ccc1OCc1ccccc1  5.27%
41. N/C(Cc1ccc([N+](=O)[O-])cc1)=N\OC(=O)C1CCCCC1  5.63%
42. CCOC(=O)CCCNC(=O)COC(=O)c1cc(Br)c(Br)s1  6.54%

In the case of `COc1cccc(CC2(CO)CCN(Cc3cnc(-c4cccc(C)c4)nc3)CC2)c1`, the inhibition is reported as 10.2% (active).
In the case of `CCCCc1ccc(NC(=S)NCCCN2CCOCC2)cc1`, the inhibition is reported as 9.74% (active).
In the case of `Cc1ccc(S(=O)(=O)N2CCOCC2)cc1C(=O)OC1CCCCC1=O` (stereo unspecified), the inhibition is reported as 11.2% (active).
With `O=C(/C=C/c1ccccc1Cl)Nc1ccc(S(=O)(=O)Nc2ncccn2)cc1` the inhibition was 9.55% (active).
In the case of `COc1ccc(C(=O)NC2CCN(C(=S)NCCc3ccccc3)CC2)cc1`, the inhibition is reported as 16.3% (active).
With `COc1cc(/C=C2/C(=O)ON=C2C)ccc1OCc1cccc(F)c1` the inhibition was 15.9% (active).
`CCOC(=O)CNC(=O)N1c2ccccc2Sc2ccccc21` was tested, and the inhibition was 10.8% (active).
For `O=C(Oc1cccc(NC2=NS(=O)(=O)c3ccccc32)c1)c1ccncc1`, the inhibition was 13.3% (active).
`O=C1c2ccccc2C(=O)N1CCC(O)C[N+](=O)[O-]` (stereo unspecified) was tested, and the inhibition was 14.4% (active).
